Assay [1] can be described thus: polyglutamine-triggered caspase-3 activation inhibitors, cell-based (AID 1583). The note with it: polyglutamine-induced caspase-3 activation, cell assay; stronger effect = higher value;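 tested at 10 µM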.
Assay [2] is described as follows: suppressors of polyQ aggregation in yeast, 75Q-TubU reporter (AID 1593). The note with it: Yeast 75Q polyglutamine aggregation reporter.
A short description of assay [3]: rescue of polyQ-huntingtin neuronal dysfunction in worms, whole organism, C. elegans mechanosensory neurons, N-terminal huntingtin (AID 1599). The note with it: touch response, stronger effect = higher value.
Assay [4] can be described thus: inhibitors of mitochondrial cytochrome c release, biochemical, purified mitochondria (AID 1603).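 Further: mouse liver mitochondria challenged with calcium chloride; signal normalized to the plate average as 100%.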 The note with it: stronger effect = lower value.

For some of these results: Results with a measured potency or affinity are listed apart. Peptide text beside a SMILES is read from it.

The text below walks through data of PubChem BioAssay.

Take `CC12CC[C@@H]3c4ccc(O)cc4CCC3[C@@H]1CCC2=O` (stereo partly drawn): the inhibition in assay [1] was -0.88%. Moreover, the score in assay [2] turned out to be 0.11. Further, in assay [3], the rescue above control was 10.3. In assay [4], the cytochrome c release ratio was 0.91.

Take `Nc1ncnc2c1ncn2C1OC(CO)[C@H](O)C1O` (stereo partly drawn): the inhibition in assay [1] was -97.3%. This compound also displayed a score in assay [2] of 1.18. The same compound registered a rescue above control in assay [3] of -9.49. The cytochrome c release ratio in assay [4] amounted to 1.64.

Turning to `C1CCN2C[C@@H]3CC(CN4CCCC[C@@H]34)[C@H]2C1`, the inhibition in assay [1] was found to be 16.2%. The score in assay [2] stood at 1.32. In addition, the rescue above control in assay [3] was -2.17. In assay [4], the cytochrome c release ratio came out at 1.45.

Turning to `NCCNC(=O)c1ccc(Cl)cc1`, the inhibition in assay [1] was -45.7%. In addition, the score in assay [2] amounted to 1.23. The same compound displayed a rescue above control in assay [3] of -2.85. Also, in assay [4], the cytochrome c release ratio came to 1.14.

Take `CC(=O)[C@H]1CCC2C3CC=C4C[C@@H](O)CC[C@]4(C)C3CC[C@@]21C` (stereo partly drawn): the inhibition in assay [1] came out at 19.7%. The same compound displayed a score in assay [2] of 0.01. Further, the rescue above control in assay [3] is -2.78. Also, the cytochrome c release ratio in assay [4] was determined as 1.03.

Consider `CO/N=C(\C(=O)NC1C(=O)N2C(C(=O)O)=C(CSc3nc(=O)c(O)nn3C)CS[C@H]12)c1csc(N)n1` (stereo partly drawn), for which the inhibition in assay [1] was 3.84%. Also, in assay [2], the score amounted to 1.38. The compound also yielded a rescue above control in assay [3] of -0.56. Further, in assay [4], the cytochrome c release ratio was 1.14.

Take `COc1ccc(CCC(=O)c2c(O)cc(O[C@@H]3O[C@H](CO)C(O)[C@H](O)C3O[C@@H]3O[C@@H](C)[C@H](O)[C@@H](O)[C@H]3O)cc2O)cc1O` (stereo partly drawn): the inhibition in assay [1] worked out at 18.6%. This compound also gave a score in assay [2] of 1.15. For the same compound, the rescue above control in assay [3] was -2.46. For the same compound, the cytochrome c release ratio in assay [4] turned out to be 1.1.

For the compound `COC1=C2C[C@@H](C)C[C@H](OC)[C@H](O)[C@@H](C)/C=C(\C)[C@@H](OC(N)=O)[C@H](OC)/C=C\C=C(/C)C(=O)NC(=CC1=O)C2=O`, the inhibition in assay [1] is -5.02%. The compound also returned a score in assay [2] of 2.11. This compound showed a rescue above control in assay [3] of 0. For the same compound, in assay [4], the cytochrome c release ratio is 1.13.

As to `CCC(=O)OC1CCC2C3CCc4cc(O)ccc4C3CCC12C` (stereo not drawn), the inhibition in assay [1] is 6.67%. For the same compound, the score in assay [2] turned out to be 0.64. Further, in assay [3], the rescue above control is -1.7. Besides, the cytochrome c release ratio in assay [4] worked out at 1.72.

Consider `NC[C@@H]1O[C@H](O[C@@H]2[C@@H](CO)OC(O[C@@H]3[C@@H](O)[C@H](N)C[C@H](N)[C@H]3OC3O[C@H](CO)[C@@H](O)[C@H](O)[C@H]3N)[C@@H]2O)[C@H](N)[C@@H](O)[C@@H]1O` (stereo partly drawn), for which the inhibition in assay [1] is -9.63%. This compound also displayed a score in assay [2] of 1.53. Also, the rescue above control in assay [3] was found to be 1.69. In addition, the cytochrome c release ratio in assay [4] is 1.36.

Take `CCC[C@@H]1C[C@@H](C(=O)NC(C(C)Cl)C2O[C@H](SC)[C@H](O)[C@@H](O)[C@H]2O)N(C)C1` (stereo partly drawn): in assay [1], the inhibition is 0.38%. In assay [2], the score is 1.1. The compound also returned a rescue above control in assay [3] of -7.48. Also, the cytochrome c release ratio in assay [4] was found to be 1.11.

As to `CN[C@@H]1[C@H](O)[C@H](NC)[C@H]2O[C@@]3(O)C(=O)C[C@@H](C)O[C@H]3OC2[C@H]1O` (stereo partly drawn), in assay [1], the inhibition is 1.15%. In addition, the score in assay [2] was 1.13. Moreover, the rescue above control in assay [3] is -5.98. Further, in assay [4], the cytochrome c release ratio came out at 0.86.

Regarding `NC[C@@H]1O[C@H](O[C@H]2[C@@H](O)[C@H](O[C@@H]3[C@@H](O)[C@H](N)C[C@H](N)[C@H]3O[C@@H]3O[C@H](CO)[C@@H](O)C[C@H]3N)O[C@@H]2CO)[C@H](N)[C@@H](O)[C@@H]1O[C@H]1O[C@H](CO)[C@@H](O)[C@H](O)[C@@H]1O`, in assay [1], the inhibition is -3.41%. The compound further gave a score in assay [2] of 1.7. The same compound gave a rescue above control in assay [3] of 7.71. Besides, the cytochrome c release ratio in assay [4] is 0.95.

On to `OCCS`, for which, in assay [1], the inhibition was 26.7%. Further, the score in assay [2] was 1.26. In assay [3], this compound came in with a rescue above control of -1.67. Moreover, the cytochrome c release ratio in assay [4] worked out at 1.18.

For `CCC(=O)O[C@@H](O[P@](=O)(CCCCc1ccccc1)CC(=O)N1C[C@H](C2CCCCC2)C[C@H]1C(=O)O)C(C)C`, in assay [1], the inhibition worked out at 5.65%. In addition, the score in assay [2] stood at 0.97. The compound also showed a rescue above control in assay [3] of 2.83. The cytochrome c release ratio in assay [4] is 0.8.

For `CC(Oc1ccccc1)C(=O)NC1C(=O)N2C(C(=O)O)C(C)(C)S[C@H]12` (stereo partly drawn), the inhibition in assay [1] stood at 11.5%. This compound also had a score in assay [2] of 1.28. In addition, the rescue above control in assay [3] is -11.5. The cytochrome c release ratio in assay [4] turned out to be 0.66.

As to `C[C@@H]1CC2C3C[C@H](F)C4=CC(=O)C=CC4(C)C3(F)[C@@H](O)CC2(C)C1C(=O)COC(=O)C(C)(C)C` (stereo partly drawn), in assay [1], the inhibition was 26.8%. This compound also displayed a score in assay [2] of 0.1. The rescue above control in assay [3] is -3.49. The cytochrome c release ratio in assay [4] is 1.09.

For `CC(N)C(O)c1cccc(O)c1` (stereo not drawn), the inhibition in assay [1] is -31.9%. Besides, the score in assay [2] came to 1.32. In assay [3], this compound returned a rescue above control of 2.5. Further, the cytochrome c release ratio in assay [4] turned out to be 0.89.

As to `Cc1cc(Nc2ccccc2C(=O)O)ccc1Cl`, the inhibition in assay [1] was -21.2%. The score in assay [2] was -0.11. In assay [3], the rescue above control is -9.28. Further, the cytochrome c release ratio in assay [4] was 4.31.

For `CC1(C)O[C@@H]2C[C@H]3C4C[C@H](F)C5=CC(=O)C=CC5(C)[C@@]4(F)[C@@H](O)C[C@]3(C)[C@]2(C(=O)CO)O1` (stereo partly drawn), the inhibition in assay [1] is -27.2%. The compound further yielded a score in assay [2] of 1.29. Moreover, in assay [3], the rescue above control was -9.42. For the same compound, in assay [4], the cytochrome c release ratio is 0.94.

As for `CC(=O)OCC(=O)[C@@]1(O)CC[C@H]2C3CCC4=CC(=O)CCC4(C)[C@@]3(F)[C@@H](O)CC21C` (stereo partly drawn), the inhibition in assay [1] was determined as 9.6%. The compound also came in with a score in assay [2] of 1. Also, the rescue above control in assay [3] turned out to be 20.3. In assay [4], the cytochrome c release ratio stood at 0.71.

For the compound `NCCCCC(N)C(=O)NC(Cc1c[nH]c2ccccc12)C(=O)NC(CCCCN)C(=O)O` (stereo not drawn) (H-Lys-Trp-Lys-OH; configuration not given here), the inhibition in assay [1] was determined as 5.19%. In addition, the score in assay [2] is 1.32. This compound also had a rescue above control in assay [3] of 22.9. Further, the cytochrome c release ratio in assay [4] was 0.99.

The inhibition is the drop in the measured response relative to a control, in per cent.
